{"source": "the OligoGym collection", "test_in_all_cases": "pooled miR-30 sensor sort-seq; sequence = guide strand", "conditions_in_all_cases": "shRNA", "key": {"NHP2": {"molecular_target": "NHP2"}, "NKPD1": {"molecular_target": "NKPD1"}, "NGDN": {"molecular_target": "NGDN"}, "NKIRAS2": {"molecular_target": "NKIRAS2"}, "NLRP3": {"molecular_target": "NLRP3"}, "NMRAL1": {"molecular_target": "NMRAL1"}, "NODAL": {"molecular_target": "NODAL"}, "NMUR2": {"molecular_target": "NMUR2"}, "NOL7": {"molecular_target": "NOL7"}}, "data": [{"sequence": "TCTGCTTCTGCTTCACCGCTTT", "values": [{"measurement": "sensor-assay potency score (higher = more potent)", "setting": "NHP2", "value": 0.228}]}, {"sequence": "TTTCTGAACCTCTTTCACCCCG", "values": [{"measurement": "sensor-assay potency score (higher = more potent)", "setting": "NHP2", "value": 0.283}]}, {"sequence": "TCTCGCGGTACAACAGGTCGTC", "values": [{"measurement": "sensor-assay potency score (higher = more potent)", "setting": "NKPD1", "value": -0.615}]}, {"sequence": "TACAGCCATCACTTGCTCCTGG", "values": [{"measurement": "sensor-assay potency score (higher = more potent)", "setting": "NGDN", "value": -0.0207}]}, {"sequence": "TTTTCTTCCGACCTTTCTGAGG", "values": [{"measurement": "sensor-assay potency score (higher = more potent)", "setting": "NGDN", "value": -1.13}]}, {"sequence": "TTGTTCTTCCGGCTGAGGGGGA", "values": [{"measurement": "sensor-assay potency score (higher = more potent)", "setting": "NKIRAS2", "value": -0.774}]}, {"sequence": "TATTGTGTCCAACCAATGCATC", "values": [{"measurement": "sensor-assay potency score (higher = more potent)", "setting": "NKIRAS2", "value": -1.63}]}, {"sequence": "TAGGATTCTGATCCTCATCAAG", "values": [{"measurement": "sensor-assay potency score (higher = more potent)", "setting": "NGDN", "value": -1.32}]}, {"sequence": "TTGCTCGTTTTCGCCGTCCTTT", "values": [{"measurement": "sensor-assay potency score (higher = more potent)", "setting": "NGDN", "value": -1.03}]}, {"sequence": "TTTCTGTAGGATAGGCACCAGC", "values": [{"measurement": "sensor-assay potency score (higher = more potent)", "setting": "NGDN", "value": -1.35}]}, {"sequence": "TGTCACTGCAGTCTTGATCAGC", "values": [{"measurement": "sensor-assay potency score (higher = more potent)", "setting": "NGDN", "value": -0.949}]}, {"sequence": "TTCACCGCTTTCTTGATGCATT", "values": [{"measurement": "sensor-assay potency score (higher = more potent)", "setting": "NHP2", "value": -0.959}]}, {"sequence": "TTATTGTGTCCAACCAATGCAT", "values": [{"measurement": "sensor-assay potency score (higher = more potent)", "setting": "NKIRAS2", "value": -0.509}]}, {"sequence": "TTTGTCAATCTCCTTCTTGAGC", "values": [{"measurement": "sensor-assay potency score (higher = more potent)", "setting": "NKIRAS2", "value": -1.29}]}, {"sequence": "TTTCTCTCGCTTACTGACGCTC", "values": [{"measurement": "sensor-assay potency score (higher = more potent)", "setting": "NGDN", "value": -0.845}]}, {"sequence": "TTTCTTGATGCATTTGTAGAGC", "values": [{"measurement": "sensor-assay potency score (higher = more potent)", "setting": "NHP2", "value": -0.635}]}, {"sequence": "TGCGTCTCGATCATCTCCGAAC", "values": [{"measurement": "sensor-assay potency score (higher = more potent)", "setting": "NKIRAS2", "value": -1.51}]}, {"sequence": "TAATGTACTGGAACCAAGCGTG", "values": [{"measurement": "sensor-assay potency score (higher = more potent)", "setting": "NGDN", "value": -0.00853}]}, {"sequence": "TCTCGATCATCTCCGAACCCAC", "values": [{"measurement": "sensor-assay potency score (higher = more potent)", "setting": "NKIRAS2", "value": -1.49}]}, {"sequence": "TTGCCAAGGACCACGATGGTGA", "values": [{"measurement": "sensor-assay potency score (higher = more potent)", "setting": "NKIRAS2", "value": -0.541}]}, {"sequence": "TTGCTCATCATATTGCTGGGAT", "values": [{"measurement": "sensor-assay potency score (higher = more potent)", "setting": "NGDN", "value": 0.439}]}, {"sequence": "TTGACCATTATCACACAGGTGG", "values": [{"measurement": "sensor-assay potency score (higher = more potent)", "setting": "NHP2", "value": -0.273}]}, {"sequence": "TTCTGAACCTCTTTCACCCCGC", "values": [{"measurement": "sensor-assay potency score (higher = more potent)", "setting": "NHP2", "value": -0.0214}]}, {"sequence": "TTACGAACAGGTGCTTGCCCAC", "values": [{"measurement": "sensor-assay potency score (higher = more potent)", "setting": "NKPD1", "value": -0.968}]}, {"sequence": "AGGAACTGCAGCTTGGTGCGGC", "values": [{"measurement": "sensor-assay potency score (higher = more potent)", "setting": "NKPD1", "value": -1.31}]}, {"sequence": "ATATTTCTTAGACACTCCCTTC", "values": [{"measurement": "sensor-assay potency score (higher = more potent)", "setting": "NGDN", "value": -0.888}]}, {"sequence": "TTCTAGACGCTTCTTCTCCCGC", "values": [{"measurement": "sensor-assay potency score (higher = more potent)", "setting": "NGDN", "value": -0.831}]}, {"sequence": "TAGAGCTTCCGCGTGAGGCGGC", "values": [{"measurement": "sensor-assay potency score (higher = more potent)", "setting": "NHP2", "value": -0.484}]}, {"sequence": "AAGCTGTAGAACTTCTCGCAGT", "values": [{"measurement": "sensor-assay potency score (higher = more potent)", "setting": "NLRP3", "value": -0.94}]}, {"sequence": "TGTGATGACAACAACACCCGAT", "values": [{"measurement": "sensor-assay potency score (higher = more potent)", "setting": "NLRP3", "value": 0.603}]}, {"sequence": "TTTGCTGCCTTCTTCCTAGGGT", "values": [{"measurement": "sensor-assay potency score (higher = more potent)", "setting": "NMRAL1", "value": 0.121}]}, {"sequence": "TAATTGGTCACGATGAAGGTGG", "values": [{"measurement": "sensor-assay potency score (higher = more potent)", "setting": "NMRAL1", "value": -0.074}]}, {"sequence": "TACTTCTGCACCTTGCAGCCTC", "values": [{"measurement": "sensor-assay potency score (higher = more potent)", "setting": "NMRAL1", "value": -0.418}]}, {"sequence": "TTATCCACATACAGCATGCTCA", "values": [{"measurement": "sensor-assay potency score (higher = more potent)", "setting": "NODAL", "value": -0.807}]}, {"sequence": "TTTGAATATTTGCATTCCCTTC", "values": [{"measurement": "sensor-assay potency score (higher = more potent)", "setting": "NMUR2", "value": -0.976}]}, {"sequence": "AACTTATTTACAGTAGTCCTGT", "values": [{"measurement": "sensor-assay potency score (higher = more potent)", "setting": "NOL7", "value": -0.21}]}, {"sequence": "TTGATGTTCTCCAGGCCGCTGT", "values": [{"measurement": "sensor-assay potency score (higher = more potent)", "setting": "NMRAL1", "value": -0.625}]}, {"sequence": "TACATGAGTTGTAAGAGCCATT", "values": [{"measurement": "sensor-assay potency score (higher = more potent)", "setting": "NMUR2", "value": -0.996}]}, {"sequence": "TTGTACTTTAACTTTCTTGGAG", "values": [{"measurement": "sensor-assay potency score (higher = more potent)", "setting": "NOL7", "value": -0.0182}]}, {"sequence": "TAGTTTGTTCTTGACATCTGTT", "values": [{"measurement": "sensor-assay potency score (higher = more potent)", "setting": "NMUR2", "value": -0.227}]}, {"sequence": "TGTCTTTATGGTGATCTAGGAG", "values": [{"measurement": "sensor-assay potency score (higher = more potent)", "setting": "NODAL", "value": -0.744}]}, {"sequence": "TAACGTTTCAGCAGACTCTGGA", "values": [{"measurement": "sensor-assay potency score (higher = more potent)", "setting": "NODAL", "value": 1.03}]}, {"sequence": "TTCTGCACCTTGCAGCCTCAGC", "values": [{"measurement": "sensor-assay potency score (higher = more potent)", "setting": "NMRAL1", "value": -0.852}]}, {"sequence": "TTTATGGTGATCTAGGAGCACT", "values": [{"measurement": "sensor-assay potency score (higher = more potent)", "setting": "NODAL", "value": -0.921}]}, {"sequence": "TTTGTCTTTCTTTAGTCTGAGT", "values": [{"measurement": "sensor-assay potency score (higher = more potent)", "setting": "NMUR2", "value": -1.1}]}, {"sequence": "TCCTTTGCTGCCTTCTTCCTAG", "values": [{"measurement": "sensor-assay potency score (higher = more potent)", "setting": "NMRAL1", "value": -1.25}]}, {"sequence": "TTGGAGAATACATGAAAGCTAT", "values": [{"measurement": "sensor-assay potency score (higher = more potent)", "setting": "NODAL", "value": -0.351}]}, {"sequence": "TTCTTGACATCTGTTCACTAGA", "values": [{"measurement": "sensor-assay potency score (higher = more potent)", "setting": "NMUR2", "value": -0.341}]}, {"sequence": "TGTACTTTAACTTTCTTGGAGT", "values": [{"measurement": "sensor-assay potency score (higher = more potent)", "setting": "NOL7", "value": -0.613}]}, {"sequence": "TTGGGGACCTATATCTTCGGTC", "values": [{"measurement": "sensor-assay potency score (higher = more potent)", "setting": "NMUR2", "value": -0.773}]}, {"sequence": "TTTCAGCAGACTCTGGATGTAT", "values": [{"measurement": "sensor-assay potency score (higher = more potent)", "setting": "NODAL", "value": -0.374}]}, {"sequence": "TTTCTTTAGTCTGAGTGCCATG", "values": [{"measurement": "sensor-assay potency score (higher = more potent)", "setting": "NMUR2", "value": -1.41}]}, {"sequence": "TGATCTAGGAGCACTCTGCCAT", "values": [{"measurement": "sensor-assay potency score (higher = more potent)", "setting": "NODAL", "value": -0.476}]}, {"sequence": "TAACTTCTTTCACCTTTCCTGG", "values": [{"measurement": "sensor-assay potency score (higher = more potent)", "setting": "NOL7", "value": -0.398}]}, {"sequence": "TCTGCCATTATCCACATACAGC", "values": [{"measurement": "sensor-assay potency score (higher = more potent)", "setting": "NODAL", "value": -1.71}]}, {"sequence": "TTGAACACAGCAGCCAGGGATT", "values": [{"measurement": "sensor-assay potency score (higher = more potent)", "setting": "NMUR2", "value": -1.59}]}, {"sequence": "TTCAGTAAAGAGAACATCCAGC", "values": [{"measurement": "sensor-assay potency score (higher = more potent)", "setting": "NODAL", "value": 0.203}]}, {"sequence": "TAAAGAACTCATGCACTTGTGC", "values": [{"measurement": "sensor-assay potency score (higher = more potent)", "setting": "NODAL", "value": 0.25}]}, {"sequence": "TTCGTAGTCCTCAGGAGTCATC", "values": [{"measurement": "sensor-assay potency score (higher = more potent)", "setting": "NMRAL1", "value": -1.71}]}, {"sequence": "TTATTTACAGTAGTCCTGTTGG", "values": [{"measurement": "sensor-assay potency score (higher = more potent)", "setting": "NOL7", "value": -0.0686}]}]}
